Source: the supplement of paper PMC10849652
Targets with a hit are over-represented here; the source holds about 7,900 in all. About 0.6% of all pairs of compound and target were hits. A number with no mark means an inactive call.

What follows are targets tested with C[C@H](C1=CC=C(C=C1)C(=O)NC2=C3C=CNC3=NC=C2)N (assay: log2 fold change, soluble protein after heating vs DMSO (PISA); higher = thermal stabilisation; K562 cells, 10 uM, 30 min; active = over 0.2 and 3.5 SD of the protein, either way, in both replicates (recomputed)).
In short: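 Quantification of soluble protein used TMTpro 16plex LC-MS/MS, with channel sums equalised. Samples were the supernatant after 21,000xg for 90 min of pooled aliquots from K562 cells (2×10^6 cells/mL) treated with 10 μM compound for 30 min, heated for 3 min over 48°C-58°C, and extracted in PBS with 0.5% NP-40 at 4°C. Values, from duplicates, describe thermal stability against control samples on a log2 fold-change scale.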

Chain of UniProt O60749 (O60749 whole entry, looked up): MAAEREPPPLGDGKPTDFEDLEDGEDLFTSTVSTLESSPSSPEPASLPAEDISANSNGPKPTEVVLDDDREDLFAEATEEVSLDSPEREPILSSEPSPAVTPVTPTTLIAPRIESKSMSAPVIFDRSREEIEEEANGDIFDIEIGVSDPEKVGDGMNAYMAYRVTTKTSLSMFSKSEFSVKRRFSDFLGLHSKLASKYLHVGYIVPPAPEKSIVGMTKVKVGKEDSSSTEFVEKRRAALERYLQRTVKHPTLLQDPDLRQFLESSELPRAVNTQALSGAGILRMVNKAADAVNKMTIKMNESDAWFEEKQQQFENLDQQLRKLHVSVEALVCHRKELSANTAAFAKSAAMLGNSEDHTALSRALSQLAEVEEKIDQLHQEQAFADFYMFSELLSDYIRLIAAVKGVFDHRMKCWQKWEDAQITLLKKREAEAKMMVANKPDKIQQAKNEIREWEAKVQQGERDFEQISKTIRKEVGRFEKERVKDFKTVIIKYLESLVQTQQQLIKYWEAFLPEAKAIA
Chain of UniProt Q9Y5J6 (Q9Y5J6 whole entry, looked up): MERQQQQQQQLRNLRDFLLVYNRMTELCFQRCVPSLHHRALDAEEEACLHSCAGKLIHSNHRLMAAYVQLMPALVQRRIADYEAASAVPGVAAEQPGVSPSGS
Chain of UniProt Q8N5G0 (Q8N5G0 whole entry, looked up): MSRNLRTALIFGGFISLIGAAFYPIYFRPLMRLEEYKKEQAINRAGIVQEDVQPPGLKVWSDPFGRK
Chain of UniProt O76062 (O76062 whole entry, looked up): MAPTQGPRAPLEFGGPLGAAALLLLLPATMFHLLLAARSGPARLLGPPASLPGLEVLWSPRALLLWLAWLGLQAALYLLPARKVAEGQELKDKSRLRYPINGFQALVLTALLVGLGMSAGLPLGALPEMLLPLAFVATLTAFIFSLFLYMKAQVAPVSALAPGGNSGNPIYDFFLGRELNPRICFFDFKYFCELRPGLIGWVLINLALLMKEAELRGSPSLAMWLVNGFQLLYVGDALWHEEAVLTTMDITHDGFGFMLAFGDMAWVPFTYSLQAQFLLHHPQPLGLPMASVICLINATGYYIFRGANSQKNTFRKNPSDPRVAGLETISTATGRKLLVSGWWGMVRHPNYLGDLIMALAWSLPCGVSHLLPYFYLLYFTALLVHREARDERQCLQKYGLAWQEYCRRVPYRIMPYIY
Chain of UniProt Q6ZRS2 (Q6ZRS2 whole entry, looked up): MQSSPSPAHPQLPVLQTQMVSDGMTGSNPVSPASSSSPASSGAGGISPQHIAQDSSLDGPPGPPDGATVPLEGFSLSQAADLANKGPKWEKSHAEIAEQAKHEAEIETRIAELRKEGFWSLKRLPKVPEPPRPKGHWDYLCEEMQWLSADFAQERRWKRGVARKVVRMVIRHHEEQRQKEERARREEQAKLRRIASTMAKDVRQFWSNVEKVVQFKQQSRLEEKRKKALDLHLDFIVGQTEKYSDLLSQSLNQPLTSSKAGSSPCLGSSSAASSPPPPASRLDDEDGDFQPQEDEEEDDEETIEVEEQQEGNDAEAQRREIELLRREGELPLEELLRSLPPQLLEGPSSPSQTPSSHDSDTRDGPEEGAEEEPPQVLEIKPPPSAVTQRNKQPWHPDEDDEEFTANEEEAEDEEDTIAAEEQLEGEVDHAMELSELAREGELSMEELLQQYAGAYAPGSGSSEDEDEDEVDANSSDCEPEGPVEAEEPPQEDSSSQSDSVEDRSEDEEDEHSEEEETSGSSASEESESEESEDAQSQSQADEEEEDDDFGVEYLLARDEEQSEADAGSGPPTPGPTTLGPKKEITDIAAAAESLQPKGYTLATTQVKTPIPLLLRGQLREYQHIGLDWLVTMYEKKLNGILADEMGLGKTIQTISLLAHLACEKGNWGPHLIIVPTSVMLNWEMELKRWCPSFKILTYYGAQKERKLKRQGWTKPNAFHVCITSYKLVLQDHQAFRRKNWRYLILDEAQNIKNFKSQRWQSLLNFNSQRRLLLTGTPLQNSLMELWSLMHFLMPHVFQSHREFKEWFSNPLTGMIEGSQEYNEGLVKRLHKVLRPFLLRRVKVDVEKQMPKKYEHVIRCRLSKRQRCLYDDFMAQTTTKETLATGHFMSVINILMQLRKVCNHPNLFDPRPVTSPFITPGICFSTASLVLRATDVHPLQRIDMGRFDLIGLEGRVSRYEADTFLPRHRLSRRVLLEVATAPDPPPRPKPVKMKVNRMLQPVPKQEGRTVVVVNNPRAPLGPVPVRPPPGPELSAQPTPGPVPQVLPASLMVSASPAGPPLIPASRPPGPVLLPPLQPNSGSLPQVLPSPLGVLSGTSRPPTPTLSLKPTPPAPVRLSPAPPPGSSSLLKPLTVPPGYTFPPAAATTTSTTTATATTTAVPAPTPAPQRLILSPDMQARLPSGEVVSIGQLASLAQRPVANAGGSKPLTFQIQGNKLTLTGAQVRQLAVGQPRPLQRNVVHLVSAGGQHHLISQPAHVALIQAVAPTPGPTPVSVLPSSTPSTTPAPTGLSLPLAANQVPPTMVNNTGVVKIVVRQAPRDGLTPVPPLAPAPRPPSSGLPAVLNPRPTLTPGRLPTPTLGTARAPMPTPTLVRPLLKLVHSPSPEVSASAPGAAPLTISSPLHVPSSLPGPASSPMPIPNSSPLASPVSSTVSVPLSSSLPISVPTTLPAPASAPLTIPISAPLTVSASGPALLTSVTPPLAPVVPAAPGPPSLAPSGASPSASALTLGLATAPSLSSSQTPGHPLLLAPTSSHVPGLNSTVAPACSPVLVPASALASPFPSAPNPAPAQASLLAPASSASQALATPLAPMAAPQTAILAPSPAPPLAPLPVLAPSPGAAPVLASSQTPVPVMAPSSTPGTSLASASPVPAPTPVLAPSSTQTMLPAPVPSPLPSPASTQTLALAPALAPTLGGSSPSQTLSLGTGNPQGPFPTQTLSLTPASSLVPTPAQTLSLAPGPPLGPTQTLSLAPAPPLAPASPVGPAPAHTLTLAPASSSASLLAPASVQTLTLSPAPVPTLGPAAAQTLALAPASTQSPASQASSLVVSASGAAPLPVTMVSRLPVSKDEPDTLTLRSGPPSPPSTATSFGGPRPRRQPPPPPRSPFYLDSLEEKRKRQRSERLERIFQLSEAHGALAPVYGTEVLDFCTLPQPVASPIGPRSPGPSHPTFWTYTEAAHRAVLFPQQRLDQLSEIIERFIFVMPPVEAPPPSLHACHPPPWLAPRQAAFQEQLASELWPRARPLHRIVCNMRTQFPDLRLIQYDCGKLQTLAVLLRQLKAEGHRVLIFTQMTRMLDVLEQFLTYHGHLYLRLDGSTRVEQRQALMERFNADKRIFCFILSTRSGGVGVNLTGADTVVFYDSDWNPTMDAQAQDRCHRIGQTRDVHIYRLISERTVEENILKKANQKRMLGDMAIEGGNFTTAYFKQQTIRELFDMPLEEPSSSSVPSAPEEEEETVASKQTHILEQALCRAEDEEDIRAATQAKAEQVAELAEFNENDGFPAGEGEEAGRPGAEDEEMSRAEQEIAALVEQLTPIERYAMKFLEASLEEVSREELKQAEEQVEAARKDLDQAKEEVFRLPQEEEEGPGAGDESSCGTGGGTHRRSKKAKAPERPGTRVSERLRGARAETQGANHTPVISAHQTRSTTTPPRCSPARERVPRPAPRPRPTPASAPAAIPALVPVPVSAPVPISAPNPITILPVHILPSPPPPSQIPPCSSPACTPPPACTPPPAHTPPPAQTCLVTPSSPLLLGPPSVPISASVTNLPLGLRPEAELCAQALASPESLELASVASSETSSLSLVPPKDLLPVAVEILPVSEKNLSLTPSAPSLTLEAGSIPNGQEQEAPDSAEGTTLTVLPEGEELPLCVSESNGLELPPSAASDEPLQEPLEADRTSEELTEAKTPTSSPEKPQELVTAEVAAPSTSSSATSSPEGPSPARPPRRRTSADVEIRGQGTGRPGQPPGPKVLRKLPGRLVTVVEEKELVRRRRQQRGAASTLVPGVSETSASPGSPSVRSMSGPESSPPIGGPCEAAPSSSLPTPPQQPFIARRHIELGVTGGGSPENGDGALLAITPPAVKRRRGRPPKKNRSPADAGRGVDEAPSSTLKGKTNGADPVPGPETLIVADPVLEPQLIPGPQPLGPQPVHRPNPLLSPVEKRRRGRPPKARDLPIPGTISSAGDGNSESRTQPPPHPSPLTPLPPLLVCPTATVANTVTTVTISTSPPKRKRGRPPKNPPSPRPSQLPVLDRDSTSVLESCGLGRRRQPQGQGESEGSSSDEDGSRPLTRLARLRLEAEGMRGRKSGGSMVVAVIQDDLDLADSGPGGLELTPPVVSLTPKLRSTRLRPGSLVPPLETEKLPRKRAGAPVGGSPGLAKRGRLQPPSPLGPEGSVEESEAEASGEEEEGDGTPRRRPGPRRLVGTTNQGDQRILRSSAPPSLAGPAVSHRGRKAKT
Chain of UniProt Q5JUR7 (Q5JUR7 whole entry, looked up): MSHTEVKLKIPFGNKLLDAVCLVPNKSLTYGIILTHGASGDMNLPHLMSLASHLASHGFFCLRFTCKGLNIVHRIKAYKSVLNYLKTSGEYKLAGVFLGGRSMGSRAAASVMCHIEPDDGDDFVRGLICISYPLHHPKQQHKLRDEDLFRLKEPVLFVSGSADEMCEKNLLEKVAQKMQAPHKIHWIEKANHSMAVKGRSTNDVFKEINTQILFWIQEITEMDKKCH
Chain of UniProt Q5VWP2 (Q5VWP2 whole entry, looked up): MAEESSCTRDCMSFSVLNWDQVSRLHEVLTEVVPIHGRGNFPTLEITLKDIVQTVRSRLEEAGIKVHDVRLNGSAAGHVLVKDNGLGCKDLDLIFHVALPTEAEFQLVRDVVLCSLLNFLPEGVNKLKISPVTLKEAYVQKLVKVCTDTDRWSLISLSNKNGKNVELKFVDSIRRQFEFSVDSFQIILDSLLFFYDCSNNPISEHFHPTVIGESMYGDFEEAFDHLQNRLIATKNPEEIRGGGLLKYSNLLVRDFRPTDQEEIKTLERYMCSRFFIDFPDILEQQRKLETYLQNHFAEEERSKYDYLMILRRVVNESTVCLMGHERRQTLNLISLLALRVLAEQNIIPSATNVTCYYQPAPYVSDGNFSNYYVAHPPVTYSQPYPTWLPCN

| Target | log2 fold change |
| --- | --- |
| SLC35B1 isoform 2 (UniProt P78383) | -0.535 (active) |
| SNX2 isoform 2 (UniProt O60749) | 0.108 |
| SMPD4 isoform 2 (UniProt Q9NXE4) | -0.061 |
| SPIRE1 (UniProt Q08AE8) | 0.087 |
| TDP1 (UniProt Q9NUW8) | 0.145 |
| SLC8B1 (UniProt Q6J4K2) | 0.129 |
| SLC9A6 isoform 3 (UniProt Q92581) | -0.018 |
| SRCAP (UniProt Q6ZRS2) | -0.111 |
| TENT5C (UniProt Q5VWP2) | 0.011 |
| THAP9 (UniProt Q9H5L6) | -0.105 |
| TBP (UniProt P20226) | 0.303 |
| SLC46A1 (UniProt Q96NT5) | -0.047 |
| SMARCB1 (UniProt Q12824) | 0.284 |
| SYK (UniProt P43405) | 0.053 |
| TCOF1 isoform 6 (UniProt Q13428) | -0.025 |
| TIMM10B (UniProt Q9Y5J6) | 0.031 |
| SLC35F6 (UniProt Q8N357) | 0.076 |
| TEX30 (UniProt Q5JUR7) | 0.044 |
| TM7SF2 (UniProt O76062) | 0.028 |
| SLC39A1 (UniProt Q9NY26) | 0.023 |
| SMIM20 isoform 2 (UniProt Q8N5G0) | 0.019 |
| TMBIM1 (UniProt Q969X1) | 0.274 |
